# Rows were chosen to be rich in hits. Some 4% of all compounds tested hit in one or more screens of this group.
# D1 antagonist = human D1 dopamine receptor antagonism; P21728; HEK293 TREx D1 cells, calcium flux, dopamine EC80; active compounds read low; activity change, negative = inhibition, % at 10 µM; 360,000 compounds, 3.2% hits; AID 504652; in the data active = activity change below about -30%; also: % is scaled to controls: 0 for no effect and ±100 for the full control effect
#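 Tetracycline-induced HEK293 Trex D1 cells, force-coupled to calcium, dye-loaded; compounds added and read 180 s, then EC80 dopamine added and calcium flux tracked kinetically another 180 s.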
# Glioma ERSR ind = induces the endoplasmic reticulum stress response in human glioma cells. U87-MG GRP78 promoter luciferase reporter, 16 h. Potency, µM, without a hit: at the highest dose activation, hits mostly activators. 420,000 compounds, 0.02% hits. AID 602332; active = well fitted activation curve with a large enough effect; also: potency is read from the fitted curve at half-maximal effect; series mostly up to about 76 µM; % of control where 0% means no effect; nearly all actives have a fitted effect of over 35% in size
#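 Stably transfected U87-MG human glioma cells carrying a GRP78-based luminescent sensor were seeded at 1000 cells/well, pin-dosed with compounds and incubated 16 h. Luciferase reagent was then added, and end-point luminescence was read after 10 min at room temperature.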
# TRHR agonist = TRH receptor (human) agonism; AID 493084; TRHR cells, calcium flux fluo-8, FDSS agonist mode; 360,000 compounds, 0.18% hits; P34981; activation, % at 2 µM; also: 0% is about no effect
# Target sequence (P34981 whole entry, looked up): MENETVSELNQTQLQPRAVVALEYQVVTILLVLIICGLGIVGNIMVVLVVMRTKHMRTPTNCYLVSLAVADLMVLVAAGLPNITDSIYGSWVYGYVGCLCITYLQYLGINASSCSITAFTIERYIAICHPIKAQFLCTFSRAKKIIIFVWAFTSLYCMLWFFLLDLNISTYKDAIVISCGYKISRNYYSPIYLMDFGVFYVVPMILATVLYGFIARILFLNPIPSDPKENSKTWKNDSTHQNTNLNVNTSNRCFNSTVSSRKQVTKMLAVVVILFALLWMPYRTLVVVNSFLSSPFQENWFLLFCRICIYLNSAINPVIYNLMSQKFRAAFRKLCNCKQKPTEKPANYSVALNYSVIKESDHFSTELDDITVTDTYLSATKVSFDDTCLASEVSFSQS
#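 Steps: seed TRHR cells overnight; add fluo-8 no-wash Ca dye, RT 30 min–1.5 h; record 10 s baseline; pin-transfer compounds; monitor fluorescence 1 cycle/s for the agonist window. Calcium increases flag candidate agonists.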
# D1 potentiator = potentiators of human D1 dopamine receptor | HEK293 TREx D1 cells, calcium flux, dopamine EC20 potentiation | potentiation, % at 10 µM | 360,000 compounds, 0.036% hits | P21728; in the data active = potentiation above about 30%; also: 0% is about no effect
# D1 ag = activates the human D1 dopamine receptor. P21728. 360,000 compounds, 1% hits. HEK293 T-REx D1 cells, calcium flux, agonist mode. AID 504660. activation, % at 2 µM; also: 0% is about no effect
#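 Inducible HEK293 T-REx D1 cells, force-coupled to calcium signalling, were plated at 4000 cells/well with tetracycline and held overnight at 30 C. After no-wash calcium dye loading, compound-evoked calcium rise over 180 s flagged agonists.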
# TRHR PAM = TRH receptor (human) allosteric enhancement | P34981 | TRHR cells, fluo-8 calcium fluorescence, EC20 TRH enhancement | enhancement, % at 2 µM | 360,000 compounds, 0.66% hits; in the data active = enhancement above about 30%; also: 0% is about no effect
#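 Enhancer read-out: after compound pinning and an initial kinetic agonist-mode read, an EC20 of TRH (10 nM final) was injected and fluo-8 calcium signal (Ex 480/Em 530) followed at 1 s/cycle for 100 cycles in TRHR-expressing cells.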
# Active calls of the source: *; / = no result shown; ! = repeats disagree. Rule as the data show it, unless noted: active = activation above about 30%; inactive = the rest.
SMILES,D1 antagonist,Glioma ERSR ind,TRHR agonist,D1 potentiator,D1 ag,TRHR PAM
CCNC(=O)c1ccc(NS(=O)(=O)c2ccc3[nH]c(=O)[nH]c3c2)cc1,-41*,-3%,3,-7,5,2
O=C(NC1CCN(C(=O)NC2CCCCC2)CC1)c1ccco1,1,-5%,1,-1,3,-1
COc1ccc(CCN(C)C(=S)Nc2ccc(SC(F)F)cc2)cc1OC,-28,-2%,0,-7,24,5
CCOC(=O)c1sc2ncnc(NCc3ccco3)c2c1C,-3,-2%,1,1,0,0
COc1ccccc1CNC(=O)CN(C)S(=O)(=O)c1ccc2c(c1)c(=O)n(C)c(=O)n2C,-37*,-4%,0,-1,0,2
COC(=O)C1=C(C(C)=O)C(c2ccc(C)cc2)n2nnnc2N1 (configuration not stated),-15,-3%,0,-9,5,-1
Nc1nonc1C(=O)NCCNCc1ccccc1OCc1ccc(F)cc1,-29,-4%,0,-11,30*,2
Cc1ccccc1Cn1c(Cc2ccccc2)nc2ccccc21,3,0%,-1,-11,3,-10
Cc1onc(-c2ccccc2)c1C(=O)Nc1nc(-c2cc(F)ccc2F)cs1,-5,0%,0,-7,2,-12
COc1ccc(CN(C)CC(O)COc2ccc(-c3ccccc3)cc2)cc1OC (configuration not stated),-6,-2%,2,-6,43*,11
CC(C)CN1CCC(=O)N([C@H](CSc2ccc(Br)cc2)Cc2ccccc2)CC1,-50*,-1%,1,3,9,-5
C=CCN1CC(C(=O)N2CCC(Cc3ccc(Cl)cc3)(C(=O)OCC)CC2)CC1=O (configuration not stated),-32*,-4%,0,-2,2,30*
O=C(COC(=O)CCC(=O)c1ccc(F)cc1)NCc1ccco1,-32*,-1%,0,-8,0,3
COc1ccc(S(=O)(=O)N2CCCCCC2)cc1NC(=O)CN1C(=O)NC(C)(c2ccccc2)C1=O (configuration not stated),-31*,0%,0,-5,1,24
COc1ccccc1C(C(=O)NC1CCCCC1)N(C(=O)c1csnn1)C1CC1 (configuration not stated),-18,-8%,0,/,4,-3
COc1cccc(/C=N/Nc2snc(SC)c2C#N)c1O,-41*,-1%,5,-1,37*,-11
Clc1ccc(CSc2ccc(-c3cccs3)nn2)cc1,-15,0%,0,-9,17,7
CC(=O)c1ccc(S(=O)(=O)N2Cc3ccccc3CC2C(=O)O)cc1 (configuration not stated),27,2%,-1,6,2,0
O=C(O/N=C\c1ccc(N2CCOCC2)c([N+](=O)[O-])c1)c1ccccc1Cl,14,-2%,-1,-2,1,4
COc1ccccc1NS(=O)(=O)c1cc(NC(=O)C(C)(C)C)ccc1N1CCOCC1,0,-1%,0,-12,0,14
CCOc1ccc(NC(=O)N2CCC(C(=O)c3ccc(F)cc3)CC2)cc1,-6,-2%,0,-8,-1,5
COc1ccc(C(=O)CN2C(=O)N(c3ccc(C(C)=O)cc3)S(=O)(=O)c3ccccc32)cc1,22,-2%,0,0,5,1
Cc1ccc(NC(=O)Cc2coc3ccc(C(C)C)cc23)c(C)c1,-9,-3%,0,2,5,-1
CCOC(=O)Cn1c(=N)n(Cc2ccc(C(C)(C)C)cc2)c2ccccc21,1,-5%,2,-1,48*,4
CCCCCCN(CCCCCC)c1ccc(/C=C/c2ccnc3ccccc23)cc1,/,-1%,/,/,/,/
SMILES,D1 antagonist,Glioma ERSR ind,TRHR agonist,D1 potentiator,D1 ag,TRHR PAM
CCCc1cc(=O)[nH]c(SCC(=O)NC(=O)NC2CCCC2)n1,-7,-3%,0,-5,0,2
O=C(Cn1cc2c(n1)CCCCC2)N1CCc2ccccc21,-76*,0%,0,-6,-1,-1
COc1ccc(OC)c(N(C(=O)c2snc(C(N)=O)c2N)C(C(=O)NCC2CCCO2)c2ccc3ncccc3c2)c1 (configuration not stated),21,3%,-1,/,5,4
CCc1ccccc1NC(=O)CSc1nnc(C2CC2)n1CC1CCCO1 (configuration not stated),6,-1%,-2,10,1,31*
CCOC(=O)c1cc(CC)sc1NC(=O)CN1CCN(C(=O)c2ccco2)CC1,-27,1%,0,-8,109*,-6
Clc1ccc(N/N=C/c2cccnc2)cc1,21,0%,0,-1,0,6
CCOC(=O)CNC1CC(=O)N(c2cccc(Cl)c2)C1=O (configuration not stated),4,-3%,0,-2,3,1
Cc1ccc(NC(=O)c2ccccc2NS(=O)(=O)c2ccc(Cl)s2)cc1,-44*,-1%,4,0,26,-4
C[C@@H](NC(=O)Cn1ccc(NC(=O)OCc2ccccc2)nc1=O)c1cccc2ccccc12,-33*,-3%,1,-5,3,-9
C=CCOC(=O)C1=C[C@@H](c2coc3ccccc3c2=O)C[C@@H](OCc2ccc(CO)cc2)O1,-49*,1%,0,-1,-2,2
CCCOc1ccc(C(=O)NNC(=S)NC(=O)CC)cc1,-71*,0%,-1,-21,-1,-21
NC(=O)C1CCN(C(=O)c2ccc(NS(=O)(=O)c3ccc(F)cc3)cc2)CC1,8,0%,0,/,2,3
Cc1c(Cl)c(=O)oc2cc(OCC(=O)N3CCCC(C)C3)ccc12 (configuration not stated),/,0%,/,/,/,/
Cc1cn2c(=O)cc(COC(=O)c3cccc(NC(=O)c4ccccc4C)c3)nc2s1,-59*,-1%,-1,-1,3,-1
N#C/C(C(=O)N1CCOCC1)=c1/s/c(=C\c2ccccn2)c(=O)n1-c1ccccc1,-26,-3%,0,-4,0,2
CNS(=O)(=O)c1cccc(C(=O)NCC(c2cccs2)N(C)C)c1 (configuration not stated),-9,-4%,6,-8,2,-6
COc1ccc(S(=O)(=O)c2c(O)c3ccc(C(=O)Nc4ccccc4)cc3[nH]c2=O)cc1,-2,-3%,1,-1,1,0
Cc1cccc(NC2=NCC(=O)N2CCc2ccccc2)c1,-36*,-6%,1,-7,3,-9

# Assay outcomes from PubChem BioAssay.
